# Data reported in PubChem BioAssay (Tox21).
# Values without a mark were called inactive. Results filed as inconclusive are left out. Calls of active or inactive are those of the source. Unless noted, calls follow the shape of the dose curve; as a rule, active = well fitted curve in the direction sought with a large enough effect in the repeat runs; inconclusive = weak or mixed curves; inactive = no such curve, though single readings can be large; an effect the other way counts as inactive or inconclusive.
# What was measured:
# [1] = qHTS assay to identify small molecule agonists of H2AX - cell viability counter screen (AID 1224847; calls by dose curve; also: nearly all actives have a fitted effect of over 30% in size; also: potency is read from the fitted curve at half-maximal effect)
# Procedure, shortened: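 Cytotoxicity counter screen in wild-type CHO-K1 cells: a 3 hr compound treatment at 37C across 15 concentrations, followed by CellTiter-Glo luminescence to gauge viable cells.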
# [2] = qHTS RealTime-Glo MT Cell Viability Assay in HepG2 cells - 24 hour (AID 1224867); also: nearly all actives have a fitted effect of over 50% in size; also: potency is read from the fitted curve at half-maximal effect
# Procedure, shortened: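 Compound treatment began 5 h after plating HepG2 cells (600/well) with NanoLuc luciferase and prosubstrate. Plates stayed at 37 C for 40 h; luminescence was captured at six time points, 0 h through 40 h.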
# [3] = qHTS RealTime-Glo MT Cell Viability Assay in HEK293 cells - 32 hour (AID 1224868); also: nearly all actives have a fitted effect of over 50% in size; also: potency is read from the fitted curve at half-maximal effect
# Procedure, shortened: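 Quantitative high-throughput screen of the Tox21 10K library in HEK293: cells and RealTime-Glo reagents plated together, compound added at 5 h, luminescence monitored through 40 h at 37 C.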
# [4] = A CellTox Green Cytotoxicity Assay to monitor cytotoxicity in HEK293 cells - 0 hour (AID 1224869); also: nearly all actives have a fitted effect of over 50% in size; also: potency is read from the fitted curve at half-maximal effect
# Procedure, shortened: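 Nonlytic real-time cytotoxicity: HEK293 + CellTox Green reagent plated, 5 h preincubation, pintool compound addition (23 nL in DMSO), 37 C for 40 h, fluorescence measured at successive time points.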
# [5] = qHTS RealTime-Glo MT Cell Viability Assay in HepG2 cells - 40 hour (AID 1224870); also: nearly all actives have a fitted effect of over 50% in size; also: potency is read from the fitted curve at half-maximal effect
# Procedure, shortened: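 Real-time viability: cells seeded at 600 per well together with NanoLuc and cell-permeant prosubstrate, compounds added after 5 h incubation. Luminescence tracked at 0, 8, 16, 24, 32 and 40 h of exposure.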
# [6] = qHTS assay to identify small molecule agonists of the estrogen related receptor (ERR) signaling pathway from Tox21 library (AID 1224849; calls by dose curve; also: nearly all actives have a fitted effect of over 15% in size); settings: ERR reporter cell line, ONE-Glo luciferase, 18 h; at 92.4 µM (top of the series) unless noted
# Procedure, shortened: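 ERR cells, 6 h pre-incubation 37 C/5% CO2; cpd in DMSO pinned; 18 h 37 C; ONE-Glo added, 30 min RT; luminescence read. Agonist mode, qHTS.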
# [7] = qHTS assay to identify small molecule antagonists of the estrogen related receptor (ERR) signaling pathway from Tox21 library (AID 1224848); also: nearly all actives have a fitted effect of over 50% in size; also: potency is read from the fitted curve at half-maximal effect
# Procedure, shortened: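 Antagonist-mode screen of the Tox21 10K library in an NTP-provided ERR reporter cell line; 18 h compound exposure at 37 C, luminescence measured with ONE-Glo.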
# [8] = qHTS assay to identify small molecule agonists of the hypoxia (HIF-1) signaling pathway (AID 1224846; active = well fitted activation curve with a large enough effect in the signal ratio in the repeat runs, not every such curve was filed as active; the % refers to the signal ratio; also: potency is read from the fitted curve at half-maximal effect)
# Procedure, shortened: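 Cell line: CellSensor HRE-bla ME-180; 2,000 cells/well; 0.5% dialyzed FBS; 5 h preincubation; DMSO compound pin transfer; 17 h, 37C, 5% CO2; CCF4-AM added; bla FRET signal scored for activation.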
# % is scaled to controls: 0 for no effect and ±100 for the full control effect.
Structure (SMILES),Potency [1],Potency [2],Potency [3],Potency [4],Potency [5],"activity change, positive = activation [6]",Potency [7],Potency [8]
CCC(CN)=C(c1ccccc1)c1ccccc1,inactive,inactive,inactive,inactive,inactive,,,
NNc1nc(-c2ccccc2)cs1,,inactive,,inactive,inactive,-30.7%,,
CSc1ccc2c(c1)C(N1CCN(C)CC1)Cc1ccccc1S2 (stereo not given),,23.9 µM (active),,inactive,,,,
CC[C@@]1(O)C(=O)OCc2c1cc1n(c2=O)Cc2cc3c(CN(C)C)c(O)ccc3nc2-1,inactive,,0.0674 µM (active),23.9 µM (active),5.35 µM (active),-50.2% [at 42.5 µM],1.19 µM (active),
CC[C@@]1(O)C(=O)OCc2c1cc1n(c2=O)Cc2c-1nc1ccccc1c2/C=N/OC(C)(C)C,,,0.0239 µM (active),inactive,1.07 µM (active),-54.3% [at 42.5 µM],0.0596 µM (active),
CN1CCC(Nc2ncc3ncnc(Nc4ccc(F)c(Cl)c4)c3n2)CC1,,,10.7 µM (active),inactive,,-30.3% [at 42.5 µM],,8.49 µM (active)
CCCC(=O)OC[C@@H](OC(=O)CCC)[C@@H](OC(=O)CCC)[C@H](Cn1c2nc(=O)[nH]c(=O)c-2nc2cc(C)c(C)cc21)OC(=O)CCC,inactive,,,19 µM (active),inactive,-44.5% [at 42.5 µM],29.8 µM (active),
CC(C)C(C)(C)C(C)(C)C(C)(C)S,,inactive,inactive,,,,,
NC(=O)N1C(=O)C(C(=O)c2cc(Cl)cs2)c2cc(F)c(Cl)cc21 (stereo not given),,,inactive,inactive,,-9.34%,inactive,
O=C1Cc2cc(CCN3CCN(c4nsc5ccccc45)CC3)c(Cl)cc2N1,,,,inactive,inactive,-35.7% [at 42.5 µM],26.6 µM (active),
OCCN(CCO)c1nc(N2CCCCC2)c2nc(N(CCO)CCO)nc(N3CCCCC3)c2n1,inactive,inactive,26.8 µM (active),21.3 µM (active),inactive,-56% [at 42.5 µM],13.3 µM (active),
Cc1cc2c(cc1C(F)(F)F)N(C(=O)Nc1ccc(Oc3cccnc3C)nc1)CC2,45.7 µM (active),inactive,4.97 µM (active),inactive,inactive,-42.2%,4.93 µM (active),inactive
NNc1nc(-c2ccc([N+](=O)[O-])cc2)cs1,22.5 µM (active),,24.5 µM (active),inactive,,-52.6%,27.3 µM (active),
Cc1[nH]nc2c1N=C(c1ccccc1Cl)c1cc([N+](=O)[O-])ccc1N2,80 µM (active),inactive,,inactive,inactive,,,
